Active and inactive are the calls of the source.
Assays:
[1] = binders of probe aFSTL3 on microarray, primary screen, stem cell growth factor project, biochemical, small-molecule microarray, fluorescence 635/667 (AID 1064); conditions: higher = more signal;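 further: measures binding of the biotinylated anti-FSTL3 antibody to printed compounds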
[2] = binders from COS7 lysate, DM2A8 probe, primary screen, torsin A project, cell lysate, small-molecule microarray, fluorescence 635/667 (AID 1065); conditions: higher = more signal, COS7 lysate expressing mutant human TOR1A
[3] = binders of probe aFGF2 on microarray, primary screen, stem cell growth factor project, biochemical, small-molecule microarray, fluorescence 635/667 (AID 1067); conditions: higher = more signal;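 further: measures binding of biotinylated aFGF2 protein to printed compounds on slides; z-score merges feature fluorescence and signal-to-noise across triplicate slides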
[4] = binders of probe aFGF10 on microarray, primary screen, stem cell growth factor project, biochemical, small-molecule microarray, fluorescence 635/667 (AID 1071); conditions: higher = more signal;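 further: score merges 667 nm spot intensity and signal to noise from triplicate slides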
[5] = molecular target: Neurogenic locus notch homolog protein 2 (Homo sapiens) (UniProt Q04721); assay: Notch2 binders on small-molecule microarrays, primary screen, biochemical, small-molecule microarray, 635 nm fluorescence, stem cell growth factors (AID 1073); conditions: Notch2 binding, higher = more signal
[6] = molecular target: Pro-neuregulin-1, membrane-bound isoform (Homo sapiens) (UniProt Q02297); assay: NRG1 binders on small-molecule microarrays, primary screen, psychiatric disease protein project, biochemical, small-molecule microarray, fluorescence 635/667 (AID 1075); conditions: NRG1 binding, 635 nm fluorescence, higher = more signal;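 further: score combines 667 nm spot fluorescence with signal to noise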
[7] = test system: Neuregulin-1 EGF-like domain; assay: binders of neuregulin-1 EGF-like domain, primary screen, biochemical, small-molecule microarray, 635 nm fluorescence (AID 1081); conditions: small-molecule microarray binding, higher = more signal;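 further: binding of the protein to compounds printed on small-molecule microarray slides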
[8] = FRG1 promoter luciferase signal modulators, primary screen, FRG1 inhibition for FSHD, cell-based, C2C12 myotubes, firefly/Renilla luciferase, luminescence (AID 1084); conditions: higher = more signal, called active from +8 up or from −8 down
[9] = binders of probe aFST on microarray, primary screen, stem cell growth factor project, biochemical, small-molecule microarray, fluorescence 635/667 (AID 1086); conditions: higher = more signal;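 further: score merges 667 nm fluorescence with signal-to-noise of each printed compound spot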
[10] = binders of probe aHhip on microarray, primary screen, stem cell growth factor project, biochemical, small-molecule microarray, fluorescence 635/667 (AID 1087); conditions: higher = more signal;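 further: score merges spot fluorescence at 667nm with spot signal to noise ratio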
[11] = test system: PRMT1 (protein arginine N-methyltransferase 1); assay: PRMT1 binders on small-molecule microarrays, primary screen, biochemical, small-molecule microarray, 635 nm fluorescence (AID 1088); conditions: small-molecule microarray binding, higher = more signal;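 further: binding of Prmt1 protein to compounds spotted on small-molecule microarray slides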
[12] = yeast growth modulation, basal conditions, primary screen, YJM789 clinical isolate, OD600, 24 h (AID 1089);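 further: growth of clinical yeast isolate S. cerevisiae YJM 789 seeded 1000 cells per well; test concentration not given here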; conditions: S. cerevisiae YJM789 growth, higher = more signal, called active from +8 up or from −8 down
[13] = fission yeast growth modulation, primary screen, strain 972, OD600, 24 h, no modulator (AID 1090);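 further: basal condition with compound alone and no growth modifier present; test concentration not given here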; conditions: S. pombe 972 growth, higher = more signal, called active from +8 up or from −8 down
[14] = S. cerevisiae growth modulation with rapamycin, primary screen, strain BY4716, OD600, 96 h (AID 1091); conditions: higher = more signal, called active from +8 up or from −8 down; further: test concentration not given here
[15] = molecular target: Torsin-1A-interacting protein 2 (Homo sapiens) (UniProt Q8NFQ8); assay: LULL1 binders on small-molecule microarray, primary screen, cell lysate, human LULL1 lysate, 635/667 nm fluorescence (AID 1092); conditions: hLULL1 lysate binding, 635 nm fluorescence, higher = more signal;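 further: probe is lysate of COS7 cells overexpressing human LULL1; score merges per-feature 667 nm fluorescence with signal-to-noise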
[16] = E. coli growth modulation, two-sided OD650, primary screen, E. coli filamentation project, strain DRC41, 24 h (AID 1093); conditions: OD650, 24 h, higher = more signal, called active from +8 up or from −8 down;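 further: MC1000 strain lacking acrAB efflux and sulA so SOS filamentation is blocked; test concentration not given here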
[17] = small-molecule microarray binders of probe aLefty2, primary screen, biochemical, biotinylated probe, 635/667 nm fluorescence (AID 1094); conditions: higher = more signal;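 further: score merges spot fluorescence near 667 nm with spot signal-to-noise ratio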
[18] = test system: Noggin (protein binding on small-molecule microarray); assay: Noggin binders on small-molecule microarray, primary screen, biochemical, 635/667 nm fluorescence (AID 1095); conditions: 635 nm fluorescence, higher = more signal;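 further: score merges 667 nm feature fluorescence with signal to noise over triplicate slides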
[19] = molecular target: Neurogenic locus notch homolog protein 3 (Homo sapiens) (UniProt Q9UM47); assay: NOTCH3 binders on small-molecule microarray, primary screen, biochemical, 635/667 nm fluorescence (AID 1096); conditions: NOTCH3 binding, 635 nm fluorescence, higher = more signal
[20] = small-molecule microarray binders of probe aEGFR, primary screen, biochemical, biotinylated probe, 635/667 nm fluorescence (AID 1097); conditions: higher = more signal;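 further: probe is a biotinylated anti-EGFR antibody binding compounds printed on slides; score combines fluorescence near 667 nm and signal to noise of each spot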

Chain of Neurogenic locus notch homolog protein 2 (Homo sapiens) (Q04721 whole entry, looked up, canonical isoform): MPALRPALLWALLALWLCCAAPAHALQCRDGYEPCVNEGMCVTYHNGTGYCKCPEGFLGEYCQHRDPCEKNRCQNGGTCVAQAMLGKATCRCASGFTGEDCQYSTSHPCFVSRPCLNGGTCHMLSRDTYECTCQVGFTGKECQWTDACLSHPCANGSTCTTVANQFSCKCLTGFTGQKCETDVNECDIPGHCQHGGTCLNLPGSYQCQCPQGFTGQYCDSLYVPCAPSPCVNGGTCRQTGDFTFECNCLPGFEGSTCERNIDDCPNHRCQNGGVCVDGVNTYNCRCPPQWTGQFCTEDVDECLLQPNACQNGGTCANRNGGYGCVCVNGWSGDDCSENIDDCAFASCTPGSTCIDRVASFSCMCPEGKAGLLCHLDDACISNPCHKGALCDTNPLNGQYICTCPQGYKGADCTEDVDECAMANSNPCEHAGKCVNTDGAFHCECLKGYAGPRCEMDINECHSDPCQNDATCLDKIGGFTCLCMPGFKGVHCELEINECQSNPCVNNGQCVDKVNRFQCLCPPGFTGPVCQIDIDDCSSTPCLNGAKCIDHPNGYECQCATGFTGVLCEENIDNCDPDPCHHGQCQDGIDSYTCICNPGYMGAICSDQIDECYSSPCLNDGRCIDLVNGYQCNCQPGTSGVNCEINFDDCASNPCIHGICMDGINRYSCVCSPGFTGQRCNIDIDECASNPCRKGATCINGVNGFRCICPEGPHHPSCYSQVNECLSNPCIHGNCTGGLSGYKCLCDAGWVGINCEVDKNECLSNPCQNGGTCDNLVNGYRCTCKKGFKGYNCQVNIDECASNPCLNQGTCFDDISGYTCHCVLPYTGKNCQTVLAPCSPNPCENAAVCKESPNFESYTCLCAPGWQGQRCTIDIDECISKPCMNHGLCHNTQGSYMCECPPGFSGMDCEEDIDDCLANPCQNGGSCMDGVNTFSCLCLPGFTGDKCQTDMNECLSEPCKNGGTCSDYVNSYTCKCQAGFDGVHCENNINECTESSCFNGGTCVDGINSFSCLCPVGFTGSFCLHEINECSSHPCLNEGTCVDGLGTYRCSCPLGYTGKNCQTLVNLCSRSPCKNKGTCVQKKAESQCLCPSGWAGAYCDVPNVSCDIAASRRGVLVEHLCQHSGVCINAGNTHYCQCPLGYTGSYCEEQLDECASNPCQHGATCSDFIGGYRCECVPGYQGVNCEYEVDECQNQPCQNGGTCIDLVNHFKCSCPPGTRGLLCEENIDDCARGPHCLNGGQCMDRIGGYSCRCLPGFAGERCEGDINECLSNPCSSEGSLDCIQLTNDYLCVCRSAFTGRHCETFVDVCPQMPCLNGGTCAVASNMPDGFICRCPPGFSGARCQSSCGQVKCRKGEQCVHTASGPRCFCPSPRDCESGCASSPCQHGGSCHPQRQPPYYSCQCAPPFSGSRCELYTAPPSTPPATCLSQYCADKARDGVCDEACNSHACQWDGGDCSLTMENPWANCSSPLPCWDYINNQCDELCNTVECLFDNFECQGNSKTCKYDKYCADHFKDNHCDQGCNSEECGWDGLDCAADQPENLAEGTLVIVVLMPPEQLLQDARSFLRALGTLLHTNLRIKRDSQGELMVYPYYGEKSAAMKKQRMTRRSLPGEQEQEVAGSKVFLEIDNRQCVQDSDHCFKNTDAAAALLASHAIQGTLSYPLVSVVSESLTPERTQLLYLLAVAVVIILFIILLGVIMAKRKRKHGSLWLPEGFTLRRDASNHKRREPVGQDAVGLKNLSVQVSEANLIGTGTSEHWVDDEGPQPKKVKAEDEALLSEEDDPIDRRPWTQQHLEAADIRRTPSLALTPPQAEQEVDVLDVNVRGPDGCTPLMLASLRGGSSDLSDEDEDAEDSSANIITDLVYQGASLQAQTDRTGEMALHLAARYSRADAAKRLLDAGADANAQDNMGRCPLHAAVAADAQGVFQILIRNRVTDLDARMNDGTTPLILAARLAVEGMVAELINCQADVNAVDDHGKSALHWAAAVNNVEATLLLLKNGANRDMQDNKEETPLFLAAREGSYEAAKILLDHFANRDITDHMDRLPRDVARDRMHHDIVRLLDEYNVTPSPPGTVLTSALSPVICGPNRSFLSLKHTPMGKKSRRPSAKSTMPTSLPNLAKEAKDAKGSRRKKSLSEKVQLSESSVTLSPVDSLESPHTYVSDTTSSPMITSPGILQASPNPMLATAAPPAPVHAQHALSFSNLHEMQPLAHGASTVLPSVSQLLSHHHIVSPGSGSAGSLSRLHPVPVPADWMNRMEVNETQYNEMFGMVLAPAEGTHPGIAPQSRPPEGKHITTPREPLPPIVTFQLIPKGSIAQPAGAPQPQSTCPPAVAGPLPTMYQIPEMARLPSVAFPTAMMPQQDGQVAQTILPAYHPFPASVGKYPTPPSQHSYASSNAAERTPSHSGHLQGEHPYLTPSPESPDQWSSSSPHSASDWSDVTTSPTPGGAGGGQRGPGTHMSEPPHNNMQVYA
Chain of Torsin-1A-interacting protein 2 (Homo sapiens) (Q8NFQ8 whole entry, looked up): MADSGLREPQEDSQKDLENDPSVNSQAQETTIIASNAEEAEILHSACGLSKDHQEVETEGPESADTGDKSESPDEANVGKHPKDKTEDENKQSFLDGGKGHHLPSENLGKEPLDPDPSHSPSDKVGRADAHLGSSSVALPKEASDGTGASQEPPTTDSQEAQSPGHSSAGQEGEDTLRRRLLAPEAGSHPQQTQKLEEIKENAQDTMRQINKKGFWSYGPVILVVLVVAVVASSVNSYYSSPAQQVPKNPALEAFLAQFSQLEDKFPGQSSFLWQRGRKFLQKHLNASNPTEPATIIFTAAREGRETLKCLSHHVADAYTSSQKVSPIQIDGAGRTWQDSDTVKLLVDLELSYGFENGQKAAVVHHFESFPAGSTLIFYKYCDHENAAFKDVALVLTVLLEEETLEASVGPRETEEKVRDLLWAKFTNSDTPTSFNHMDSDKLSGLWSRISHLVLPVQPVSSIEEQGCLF
Chain of Pro-neuregulin-1, membrane-bound isoform (Homo sapiens) (Q02297 whole entry, looked up, the tested form may be a part, canonical isoform): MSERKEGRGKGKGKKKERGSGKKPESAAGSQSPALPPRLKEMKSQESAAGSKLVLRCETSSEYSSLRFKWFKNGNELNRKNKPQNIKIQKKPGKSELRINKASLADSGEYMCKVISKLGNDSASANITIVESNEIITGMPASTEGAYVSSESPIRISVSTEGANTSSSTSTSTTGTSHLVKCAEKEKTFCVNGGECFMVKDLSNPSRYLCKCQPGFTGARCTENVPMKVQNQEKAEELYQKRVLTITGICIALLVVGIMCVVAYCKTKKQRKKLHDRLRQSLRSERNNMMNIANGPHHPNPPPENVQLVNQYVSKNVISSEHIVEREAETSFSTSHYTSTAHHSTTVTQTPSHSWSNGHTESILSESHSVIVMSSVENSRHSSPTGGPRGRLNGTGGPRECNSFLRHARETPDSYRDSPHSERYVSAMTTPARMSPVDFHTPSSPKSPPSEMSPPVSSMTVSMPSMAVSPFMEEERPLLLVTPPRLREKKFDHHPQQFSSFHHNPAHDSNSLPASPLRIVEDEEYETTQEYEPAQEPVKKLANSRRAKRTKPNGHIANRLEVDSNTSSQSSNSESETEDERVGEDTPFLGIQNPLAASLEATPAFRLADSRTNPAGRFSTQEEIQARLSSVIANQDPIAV

COC(=O)[C@@]1(Cc2ccc(F)cc2)[C@H]2c3cc(C(=O)N(C)C)n(Cc4cc(F)cc5c4OCOC5)c3C[C@H]2CN1C(=O)c1ccccc1
composite z-score [1]: 0.149 | composite z-score [2]: 0.199 | composite z-score [3]: -0.0002 | composite z-score [4]: 0.964 | composite z-score [5]: 1.56 | composite z-score [6]: 1.81 | composite z-score [7]: 1.27 | z-score [8]: -1.82 (inactive) | composite z-score [9]: 1.03 | composite z-score [10]: -0.319 | composite z-score [11]: 1.17 | z-score [12]: -1.23 (inactive) | z-score [13]: 0.446 (inactive) | z-score [14]: 1.78 (inactive) | composite z-score [15]: 3.32 | z-score [16]: -0.375 (inactive) | composite z-score [17]: 0.44 | composite z-score [18]: 0.378 | composite z-score [19]: 1.04 | composite z-score [20]: 0.118

CCOC(=O)C[C@H]1[C@H](OC(=O)c2ccccc2-c2ccccc2)[C@@H](NC(=O)C2CCCCC2)c2cc(OCCCO)ccc2N1C(=O)Cc1ccc(OC)cc1
composite z-score [1]: 0.0253 | composite z-score [2]: 0.154 | composite z-score [3]: -0.0636 | composite z-score [4]: 0.253 | composite z-score [5]: 0.231 | composite z-score [6]: -0.0991 | composite z-score [7]: -0.163 | z-score [8]: 0.277 (inactive) | composite z-score [9]: 0.169 | composite z-score [10]: -0.12 | composite z-score [11]: 0.143 | z-score [12]: -0.93 (inactive) | z-score [13]: -0.0289 (inactive) | z-score [14]: -0.144 (inactive) | composite z-score [15]: 0.735 | z-score [16]: -1.05 (inactive) | composite z-score [17]: -0.132 | composite z-score [18]: 0.159 | composite z-score [19]: -0.292 | composite z-score [20]: -0.139

Cc1cc(C)c(C(O)C2C=CC3C(=O)NC(=O)C3N2Nc2ccc(Cl)cc2Cl)c(C)c1 (stereo not given)
composite z-score [1]: 0.246 | composite z-score [2]: -0.33 | composite z-score [3]: 0.059 | composite z-score [4]: 0.495 | composite z-score [5]: 1.49 | composite z-score [6]: 1.65 | composite z-score [7]: 1.01 | z-score [8]: 2.81 (inactive) | composite z-score [9]: 1.64 | composite z-score [10]: -0.0618 | composite z-score [11]: 1.2 | z-score [12]: -1.67 (inactive) | z-score [13]: -3.28 (inactive) | z-score [14]: 2.14 (inactive) | composite z-score [15]: 3.42 | z-score [16]: -2.14 (inactive) | composite z-score [17]: 0.114 | composite z-score [18]: 0.364 | composite z-score [19]: 0.874 | composite z-score [20]: -0.0581

C=CCN1Cc2ccccc2[C@H]2OC(c3ccc(OCCCO)cc3)=N[C@@]2(CC=C)C1=O
composite z-score [1]: 0.451 | composite z-score [2]: 0.169 | composite z-score [3]: 0.0188 | composite z-score [4]: -0.177 | composite z-score [5]: 1.12 | composite z-score [6]: 1.44 | composite z-score [7]: 1.42 | z-score [8]: -2.18 (inactive) | composite z-score [9]: 0.633 | composite z-score [10]: 0.0401 | composite z-score [11]: 1.53 | z-score [12]: -3.05 (inactive) | z-score [13]: -7.01 (inactive) | z-score [14]: -0.397 (inactive) | composite z-score [15]: 3.21 | z-score [16]: 0.763 (inactive) | composite z-score [17]: 0.185 | composite z-score [18]: 1.55 | composite z-score [19]: 0.979 | composite z-score [20]: 0.168

C=CCC(OC(C)=O)[C@@H]1[C@@H](N(Cc2cccc3ccccc23)C(=O)Cc2ccc(OC)cc2)c2cc(OCCCO)ccc2N1C(=O)c1ccc2ccccc2n1 (stereo not given in full)
composite z-score [1]: -0.192 | composite z-score [2]: 0.0233 | composite z-score [3]: 0.0437 | composite z-score [4]: 0.11 | composite z-score [5]: -0.263 | composite z-score [6]: 0.836 | composite z-score [7]: 0.154 | z-score [8]: -1.76 (inactive) | composite z-score [9]: 0.153 | composite z-score [10]: -0.152 | composite z-score [11]: 0.892 | z-score [12]: -0.482 (inactive) | z-score [13]: 0.787 (inactive) | z-score [14]: -1.24 (inactive) | composite z-score [15]: 1.2 | z-score [16]: -0.558 (inactive) | composite z-score [17]: -0.109 | composite z-score [18]: 0.201 | composite z-score [19]: 0.222 | composite z-score [20]: -0.144
